Assay results: PubChem BioAssay (NCATS)
Records with an inconclusive call do not appear. Calls of active or inactive are those of the source. Calls follow the shape of the dose curve; as a rule, active = well fitted curve in the direction sought with a large enough effect; inconclusive = small, poorly fitted or top-dose-only effect, or another doubt; inactive = no such curve, though single readings can be large; an effect the other way counts as inactive or inconclusive.

What was measured:
[1] = MultiTox-Fluor Cytotoxicity Assay - LYMP1-002 - Live Cells (AID 955); conditions: LYMP1-002 lymphoblastoid live-cell protease fluorescence viability; series mostly up to 46.1 µM;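 also: cells exposed to compound for 16 hours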
Summary of the method: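 Cytotoxicity in the human lymphoblastoid line LYMP1-002 is measured as loss of live-cell protease activity after 16 h treatment in complete culture medium. AC50 is derived from Hill-equation fits of qHTS concentration-response data.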

[2] = MultiTox-Fluor Cytotoxicity Assay - LYMP1-003 - Dead Cells (AID 961); conditions: LYMP1-003 lymphoblastoid cells, dead-cell protease fluorescence; series mostly up to 92.2 µM;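 also: cells exposed to compound for 16 h at 37 °C; nearly all actives have a fitted effect of over 70% in size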
Summary of the method: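 Human lymphoblastoid LYMP1-003 cells (2500/well) were treated with compounds for 16 hr at 37 C in complete medium. Dead-cell protease release was read by bis-AAF-R110 fluorescence (Ex/Em 485/520). AC50 came from Hill fits, normalized to DMSO and 15 uM tetraoctylammonium bromide.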

[3] = MultiTox-Fluor Cytotoxicity Assay - LYMP1-003 - Live Cells (AID 962); conditions: LYMP1-003 lymphoblastoid cells, MultiTox-Fluor live-cell protease fluorescence; series mostly up to 92.2 µM;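 also: cells exposed to compound for 16 hours at 37 °C; cytotoxic hits lower the live-cell protease signal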
Summary of the method: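 Cells plated at 2500 per well and incubated 5 hr; compounds added and incubated 16 hr at 37 C; MultiTox-Fluor reagent added for 60 min at room temperature; fluorescence of liberated AFC measured at 405/510 nm.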

[4] = Cell Viability - LYMP1-003 - Assay at 24 hr (AID 963); conditions: LYMP1-003 lymphoblastoid cell viability; series mostly up to 92.2 µM
Summary of the method: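 Acute toxicity in LYMP1-003 lymphoblastoid cells: 24 hr compound treatment at 37 C, ATP measured with CellTiter-Glo after 30 min at room temperature. AC50 derived by fitting the Hill equation to qHTS titrations.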

[5] = Cell Viability - LYMP1-003 - Assay at 40 hr (AID 964); conditions: LYMP1-003 lymphoblastoid viability; series mostly up to 92.2 µM; also: nearly all actives have a fitted effect of over 60% in size
Summary of the method: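 This qHTS cytotoxicity screen treats human lymphoblastoid cells (LYMP1-003) with compounds for 40 hr and quantifies cellular ATP via luciferase luminescence.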

[6] = Cell Viability - LYMP2-003 (AID 965); conditions: LYMP2-003 lymphoblastoid cell viability; series mostly up to 92.2 µM;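 also: cells exposed to compounds for 24 h before reading; nearly all actives have a fitted effect of over 50% in size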
Summary of the method: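 Seed 2500 lymphoblastoid cells/well; incubate 5 hr, 37 C; add compounds; incubate 24 hr, 37 C; add CellTiter-Glo, 30 min RT; read luminescence. AC50 from Hill fit.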

[7] = Cell Viability - LYMP2-004 (AID 966); conditions: LYMP2-004 lymphoblastoid cell viability, qHTS; series mostly up to 92.2 µM; also: nearly all actives have a fitted effect of over 65% in size
Summary of the method: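 Acute toxicity is scored as a concentration-dependent drop in intracellular ATP, quantified by luciferase luminescence, in human lymphoblastoid cells exposed to compound for 24 hr. AC50 derives from Hill-equation modelling.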

[8] = Cell Viability - LYMP2-005 (AID 967); conditions: LYMP2-005 lymphoblastoid cell viability; series mostly up to 92.2 µM;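 also: cells exposed to compound for 24 h at 37 °C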
Summary of the method: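 Acute cytotoxicity is scored as a concentration-dependent drop in intracellular ATP in human lymphoblastoid LYMP2-005 cells after 24 h compound treatment. ATP is quantified by luciferase luminescence, and AC50 is derived by Hill-equation modelling.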

[9] = Cell Viability - LYMP2-009 (AID 968); conditions: LYMP2-009 lymphoblastoid cell viability; series mostly up to 92.2 µM;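 also: cells exposed to compound for 24 h at 37 °C; nearly all actives have a fitted effect of over 55% in size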
[10] = Cell Viability - LYMP2-011 (AID 969); conditions: LYMP2-011 lymphoblastoid cells viability; series mostly up to 92.2 µM; also: nearly all actives have a fitted effect of over 60% in size
Summary of the method: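 Acute toxicity is scored as a concentration-dependent drop in intracellular ATP of a human lymphoblastoid line after 24 hr treatment. Values are AC50s modeled with the Hill equation.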

[11] = Cell Viability - LYMP2-013 (AID 970); conditions: LYMP2-013 lymphoblastoid cells viability; series mostly up to 92.2 µM;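 also: cells exposed to compound for 24 h at 37 °C; nearly all actives have a fitted effect of over 55% in size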
Summary of the method: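 Acute toxicity was measured in human lymphoblastoid cells (2500/well) exposed to compound titrations for 24 hr, with ATP luminescence (CellTiter-Glo) as read-out and AC50 fitted by Hill equation.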

[12] = Cell Viability - LYMP2-017 (AID 972); conditions: LYMP2-017 lymphoblastoid cell viability; series mostly up to 92.2 µM;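 also: cells exposed to compound for 24 hours at 37 °C; nearly all actives have a fitted effect of over 55% in size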
Summary of the method: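 Steps: plate 2500 lymphoblastoid cells per well; incubate 5 hr at 37 C; add compound across a concentration series and incubate 24 hr at 37 C; add CellTiter-Glo and read luminescence after 30 min at room temperature; fit Hill curves for AC50.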

[13] = Cell Viability - LYMP2-019 (AID 973); conditions: LYMP2-019 lymphoblastoid cell line viability; series mostly up to 92.2 µM;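 also: cells exposed to compound for 24 h at 37 °C; nearly all actives have a fitted effect of over 55% in size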
Summary of the method: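 Cells plated at 2500/well and allowed 5 hr at 37 C before compound addition. After 24 hr incubation, CellTiter-Glo reagent was added, plates sat 30 min at room temperature, and luminescence was recorded.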

[14] = Cell Viability - LYMP2-021 (AID 974); conditions: LYMP2-021 lymphoblastoid cells viability; series mostly up to 92.2 µM
Summary of the method: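 Concentration-response cytotoxicity in a human lymphoblastoid line: 24 hr treatment at 37 C in complete culture medium, tetraoctylammonium bromide as positive control, luminescent ATP quantitation as viability measure.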

[15] = Cell Viability - LYMP2-023 (AID 975); conditions: LYMP2-023 lymphoblastoid cell viability; series mostly up to 92.2 µM
Summary of the method: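 Concentration-dependent drop in intracellular ATP measures acute cytotoxicity in a human lymphoblastoid line treated for 24 hours in complete culture medium. AC50 values are taken from Hill-equation fits of qHTS data.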

[16] = Cell Viability - LYMP2-002 (AID 977); conditions: LYMP2-002 lymphoblastoid cell viability, qHTS; series mostly up to 92.2 µM;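 also: compound exposure lasted 24 h at 37 °C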
Summary of the method: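 Cytotoxicity is scored as concentration-dependent loss of cellular ATP in a human lymphoblastoid line after 24 hr compound treatment at 37 C. AC50 is obtained by modelling concentration-response data with the Hill equation.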

[17] = Cell Viability - LYMP2-006 (AID 978); conditions: LYMP2-006 lymphoblastoid cell viability, qHTS; series mostly up to 92.2 µM; also: nearly all actives have a fitted effect of over 60% in size
Summary of the method: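 Cells are seeded at 2500 per well and rested 5 hr at 37 C. Compounds are added across a concentration series for 24 hr at 37 C, after which ATP is quantified by luciferase luminescence.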

[18] = Cell Viability - LYMP2-007 (AID 979); conditions: LYMP2-007 lymphoblastoid cell viability; series mostly up to 92.2 µM;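 also: cells exposed to compound for 24 h before reading; nearly all actives have a fitted effect of over 60% in size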
Summary of the method: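 Acute toxicity is scored as a concentration-dependent fall in intracellular ATP in human lymphoblastoid cells treated 24 hr at 37 C, measured by luciferase luminescence; Hill-equation modelling yields AC50.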

[19] = Cell Viability - LYMP2-008 (AID 980); conditions: LYMP2-008 lymphoblastoid cell viability, qHTS; series mostly up to 92.2 µM
Summary of the method: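 Acute cytotoxicity is scored as concentration-dependent loss of cellular ATP in a human lymphoblastoid line after 24 hr treatment at 37 C. ATP is quantified by luciferase luminescence.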

[20] = Cell Viability - LYMP2-010 (AID 981); conditions: LYMP2-010 lymphoblastoid cell viability, qHTS; series mostly up to 92.2 µM
Summary of the method: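 Acute toxicity is scored as a concentration-dependent loss of cellular ATP in human lymphoblastoid cells after 24 hr compound exposure in complete medium. Tetraoctylammonium bromide is the positive control.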

Measured: Potency

O=C(/C=C/c1ccc(O)c(O)c1)O[C@@H](C(=O)O)[C@@H](OC(=O)/C=C/c1ccc(O)c(O)c1)C(=O)O
inactive: [1] | [2] | [3] | [4] | [5] | [6] | [7] | [8] | [9] | [10] | [11] | [12] | [13] | [14] | [15] | [16] | [17] | [18] | [19] | [20]

CC12CCC(CC1=O)C2(C)C (stereo not given)
inactive: [1] | [2] | [3] | [4] | [5] | [6] | [7] | [8] | [9] | [10] | [11] | [12] | [13] | [14] | [15] | [16] | [17] | [18] | [19] | [20]
